For test [1], the target named is MAP/microtubule affinity-regulating kinase 3 (Homo sapiens) (UniProt P27448). The following applies: at 1 µM.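 Further: reported values are averaged percent inhibition of MARK3.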
Test [2] addresses T1, MAP/microtubule affinity-regulating kinase 4 (Homo sapiens) (UniProt Q96L34).
T1 sequence (whole entry): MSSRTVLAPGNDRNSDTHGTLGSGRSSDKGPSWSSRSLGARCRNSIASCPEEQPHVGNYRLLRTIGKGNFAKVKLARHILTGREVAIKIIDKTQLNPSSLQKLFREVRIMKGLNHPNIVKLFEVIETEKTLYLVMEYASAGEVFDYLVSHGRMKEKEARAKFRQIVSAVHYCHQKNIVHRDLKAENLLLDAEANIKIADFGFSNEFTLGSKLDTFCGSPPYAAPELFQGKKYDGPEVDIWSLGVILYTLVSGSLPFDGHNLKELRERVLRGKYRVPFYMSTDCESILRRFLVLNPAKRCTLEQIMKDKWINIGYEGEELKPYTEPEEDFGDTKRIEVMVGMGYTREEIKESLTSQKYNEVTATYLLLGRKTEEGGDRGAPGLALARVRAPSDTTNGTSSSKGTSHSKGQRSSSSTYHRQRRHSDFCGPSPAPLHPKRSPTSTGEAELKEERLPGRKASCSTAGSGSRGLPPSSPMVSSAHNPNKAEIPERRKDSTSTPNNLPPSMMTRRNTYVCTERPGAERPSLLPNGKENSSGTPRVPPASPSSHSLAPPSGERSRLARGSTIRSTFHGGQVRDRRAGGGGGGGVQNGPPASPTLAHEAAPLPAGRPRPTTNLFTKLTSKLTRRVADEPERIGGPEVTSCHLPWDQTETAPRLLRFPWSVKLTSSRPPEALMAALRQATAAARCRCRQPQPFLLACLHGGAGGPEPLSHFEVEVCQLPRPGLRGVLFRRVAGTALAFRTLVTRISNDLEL
The following applies: at 0.1 µM.

Test [3] deals with T1, MAP/microtubule affinity-regulating kinase 4 (Homo sapiens). The settings on record: at 1 µM.
For test [4], the target named is Maternal embryonic leucine zipper kinase (Homo sapiens) (UniProt Q14680). The following applies: at 0.1 µM.
Test [5] shares this target. The settings on record: at 1 µM.
Test [6] concerns the target MAP kinase-interacting serine/threonine-protein kinase 1 (Homo sapiens) (UniProt Q9BUB5). The settings on record: at 0.1 µM.
For test [7] the target is unchanged. The settings on record: at 1 µM.
The target of test [8] is MAP kinase-interacting serine/threonine-protein kinase 2 (Homo sapiens) (UniProt Q9HBH9). The following applies: at 0.1 µM.
Test [9] shares this target. The following applies: at 1 µM.
Test [10] addresses Serine/threonine-protein kinase MARK2 (Homo sapiens) (UniProt Q7KZI7). The settings on record: at 0.1 µM.
Test [11] shares this target. The following applies: at 1 µM.
For test [12], the target named is PAS domain-containing serine/threonine-protein kinase (Homo sapiens) (UniProt Q96RG2). The following applies: at 0.1 µM.
Test [13] shares this target. The settings on record: at 1 µM.
Test [14] addresses Phosphorylase b kinase gamma catalytic chain, skeletal muscle/heart isoform (Homo sapiens) (UniProt Q16816). The following applies: at 0.1 µM.
Test [15] shares this target. The settings on record: at 1 µM.
Test [16] has as its target T2, Phosphorylase b kinase gamma catalytic chain, liver/testis isoform (Homo sapiens) (UniProt P15735).
T2 sequence (whole entry): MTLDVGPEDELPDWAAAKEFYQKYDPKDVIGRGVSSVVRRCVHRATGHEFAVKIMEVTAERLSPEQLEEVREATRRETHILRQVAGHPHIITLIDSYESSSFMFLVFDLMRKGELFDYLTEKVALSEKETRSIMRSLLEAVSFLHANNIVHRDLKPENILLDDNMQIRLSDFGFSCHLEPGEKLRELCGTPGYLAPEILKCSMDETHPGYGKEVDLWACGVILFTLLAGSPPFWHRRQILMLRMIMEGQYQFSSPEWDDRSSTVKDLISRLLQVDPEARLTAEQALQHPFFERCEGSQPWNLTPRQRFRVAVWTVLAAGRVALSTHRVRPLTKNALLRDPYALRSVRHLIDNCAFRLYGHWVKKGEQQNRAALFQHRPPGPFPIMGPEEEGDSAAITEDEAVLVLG
The following applies: at 0.1 µM.

The target in test [17] is T2, Phosphorylase b kinase gamma catalytic chain, liver/testis isoform (Homo sapiens). The settings on record: at 1 µM.
The target of test [18] is Serine/threonine-protein kinase pim-1 (Homo sapiens) (UniProt P11309). The following applies: at 0.1 µM.
For test [19] the target is unchanged. The following applies: at 1 µM.
In test [20] the target is Serine/threonine-protein kinase pim-2 (Homo sapiens) (UniProt Q9P1W9). The settings on record: at 0.1 µM.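 Further: reported value is the mean percent inhibition of PIM2, measured in the GSK PKIS kinase inhibitor set screen.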

The results in this text go back to ChEMBL document CHEMBL1961873, “Compounds: GSK PKIS; Assays: Nanosyn kinase panel” (2012).

Chain of Maternal embryonic leucine zipper kinase (Homo sapiens) (Q14680 whole entry, looked up): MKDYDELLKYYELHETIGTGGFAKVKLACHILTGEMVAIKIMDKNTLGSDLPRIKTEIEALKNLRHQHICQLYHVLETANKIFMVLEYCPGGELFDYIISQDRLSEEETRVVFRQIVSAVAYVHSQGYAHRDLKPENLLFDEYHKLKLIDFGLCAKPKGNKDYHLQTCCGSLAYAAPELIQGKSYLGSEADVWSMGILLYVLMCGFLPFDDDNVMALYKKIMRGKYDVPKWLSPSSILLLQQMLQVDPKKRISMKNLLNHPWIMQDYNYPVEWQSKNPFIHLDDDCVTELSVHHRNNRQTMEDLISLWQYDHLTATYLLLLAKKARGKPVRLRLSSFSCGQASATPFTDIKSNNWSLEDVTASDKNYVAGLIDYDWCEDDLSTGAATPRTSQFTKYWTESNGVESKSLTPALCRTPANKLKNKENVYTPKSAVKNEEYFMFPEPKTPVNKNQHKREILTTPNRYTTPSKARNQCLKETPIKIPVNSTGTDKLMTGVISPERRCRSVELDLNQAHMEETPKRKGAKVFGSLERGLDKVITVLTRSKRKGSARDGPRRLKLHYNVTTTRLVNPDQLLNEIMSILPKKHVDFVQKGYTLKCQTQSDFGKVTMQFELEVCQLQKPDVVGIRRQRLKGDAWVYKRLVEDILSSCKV
Chain of MAP/microtubule affinity-regulating kinase 3 (Homo sapiens) (P27448 whole entry, looked up): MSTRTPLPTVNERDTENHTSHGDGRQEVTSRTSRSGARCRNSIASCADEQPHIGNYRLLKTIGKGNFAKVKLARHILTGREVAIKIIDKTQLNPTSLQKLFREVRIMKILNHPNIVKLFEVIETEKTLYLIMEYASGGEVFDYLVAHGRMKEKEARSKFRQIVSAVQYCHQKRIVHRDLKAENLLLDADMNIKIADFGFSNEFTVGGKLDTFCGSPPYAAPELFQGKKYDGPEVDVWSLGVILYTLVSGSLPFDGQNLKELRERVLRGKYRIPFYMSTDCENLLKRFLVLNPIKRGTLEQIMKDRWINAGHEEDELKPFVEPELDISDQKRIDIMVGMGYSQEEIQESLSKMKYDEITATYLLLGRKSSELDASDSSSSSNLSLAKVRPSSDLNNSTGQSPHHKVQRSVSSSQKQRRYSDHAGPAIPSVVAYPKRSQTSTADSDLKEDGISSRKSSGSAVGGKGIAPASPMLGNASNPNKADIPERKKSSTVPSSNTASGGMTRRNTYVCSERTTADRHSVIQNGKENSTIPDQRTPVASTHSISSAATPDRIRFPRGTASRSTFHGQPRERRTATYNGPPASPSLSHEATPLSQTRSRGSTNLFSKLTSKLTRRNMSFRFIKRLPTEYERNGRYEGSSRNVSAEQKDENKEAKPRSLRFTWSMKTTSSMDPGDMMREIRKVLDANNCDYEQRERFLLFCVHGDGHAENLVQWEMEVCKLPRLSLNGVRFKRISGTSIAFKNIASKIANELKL
Chain of MAP kinase-interacting serine/threonine-protein kinase 2 (Homo sapiens) (Q9HBH9 whole entry, looked up): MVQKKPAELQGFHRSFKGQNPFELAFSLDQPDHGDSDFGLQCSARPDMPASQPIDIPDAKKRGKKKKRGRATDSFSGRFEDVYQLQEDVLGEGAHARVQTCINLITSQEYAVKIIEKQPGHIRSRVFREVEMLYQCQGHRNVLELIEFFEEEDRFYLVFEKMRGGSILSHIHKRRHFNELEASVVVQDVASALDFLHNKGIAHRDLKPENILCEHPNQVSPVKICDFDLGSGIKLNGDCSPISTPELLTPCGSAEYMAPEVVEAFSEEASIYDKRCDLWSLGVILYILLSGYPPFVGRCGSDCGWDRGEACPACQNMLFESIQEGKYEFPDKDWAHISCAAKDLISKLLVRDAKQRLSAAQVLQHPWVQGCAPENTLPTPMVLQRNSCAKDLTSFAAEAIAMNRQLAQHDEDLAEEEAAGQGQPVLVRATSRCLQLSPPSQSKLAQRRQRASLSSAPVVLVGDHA
Chain of Phosphorylase b kinase gamma catalytic chain, skeletal muscle/heart isoform (Homo sapiens) (Q16816 whole entry, looked up, canonical isoform): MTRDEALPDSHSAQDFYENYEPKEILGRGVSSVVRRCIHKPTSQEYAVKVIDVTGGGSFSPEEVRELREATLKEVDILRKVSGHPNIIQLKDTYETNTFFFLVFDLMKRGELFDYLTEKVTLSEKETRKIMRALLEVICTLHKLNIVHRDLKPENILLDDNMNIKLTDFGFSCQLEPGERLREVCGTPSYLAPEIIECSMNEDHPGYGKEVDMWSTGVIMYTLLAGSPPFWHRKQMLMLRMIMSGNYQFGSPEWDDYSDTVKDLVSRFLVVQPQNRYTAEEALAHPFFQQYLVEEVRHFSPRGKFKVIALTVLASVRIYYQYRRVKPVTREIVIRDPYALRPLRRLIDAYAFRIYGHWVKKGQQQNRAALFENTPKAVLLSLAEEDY
Chain of Serine/threonine-protein kinase pim-1 (Homo sapiens) (P11309 whole entry, looked up): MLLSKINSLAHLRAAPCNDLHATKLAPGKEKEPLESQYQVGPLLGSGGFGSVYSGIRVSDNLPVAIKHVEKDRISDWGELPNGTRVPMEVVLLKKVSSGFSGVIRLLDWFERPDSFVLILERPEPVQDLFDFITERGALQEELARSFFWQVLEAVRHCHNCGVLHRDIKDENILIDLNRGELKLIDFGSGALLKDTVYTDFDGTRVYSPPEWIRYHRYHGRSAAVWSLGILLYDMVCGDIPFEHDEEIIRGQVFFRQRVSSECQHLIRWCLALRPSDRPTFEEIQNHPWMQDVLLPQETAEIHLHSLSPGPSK
Chain of MAP kinase-interacting serine/threonine-protein kinase 1 (Homo sapiens) (Q9BUB5 whole entry, looked up): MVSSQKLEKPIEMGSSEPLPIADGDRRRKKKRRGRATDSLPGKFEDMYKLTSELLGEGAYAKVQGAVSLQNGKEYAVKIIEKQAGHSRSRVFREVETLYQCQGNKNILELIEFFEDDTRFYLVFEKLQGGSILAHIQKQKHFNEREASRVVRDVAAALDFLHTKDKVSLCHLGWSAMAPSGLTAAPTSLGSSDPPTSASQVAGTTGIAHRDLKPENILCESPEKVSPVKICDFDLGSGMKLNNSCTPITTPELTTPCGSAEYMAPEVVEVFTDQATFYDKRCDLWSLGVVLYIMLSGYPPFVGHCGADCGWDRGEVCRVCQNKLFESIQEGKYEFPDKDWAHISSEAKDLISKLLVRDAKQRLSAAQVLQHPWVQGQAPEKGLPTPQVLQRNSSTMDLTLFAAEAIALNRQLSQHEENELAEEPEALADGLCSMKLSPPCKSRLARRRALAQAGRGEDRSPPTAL
Chain of Serine/threonine-protein kinase MARK2 (Homo sapiens) (Q7KZI7 whole entry): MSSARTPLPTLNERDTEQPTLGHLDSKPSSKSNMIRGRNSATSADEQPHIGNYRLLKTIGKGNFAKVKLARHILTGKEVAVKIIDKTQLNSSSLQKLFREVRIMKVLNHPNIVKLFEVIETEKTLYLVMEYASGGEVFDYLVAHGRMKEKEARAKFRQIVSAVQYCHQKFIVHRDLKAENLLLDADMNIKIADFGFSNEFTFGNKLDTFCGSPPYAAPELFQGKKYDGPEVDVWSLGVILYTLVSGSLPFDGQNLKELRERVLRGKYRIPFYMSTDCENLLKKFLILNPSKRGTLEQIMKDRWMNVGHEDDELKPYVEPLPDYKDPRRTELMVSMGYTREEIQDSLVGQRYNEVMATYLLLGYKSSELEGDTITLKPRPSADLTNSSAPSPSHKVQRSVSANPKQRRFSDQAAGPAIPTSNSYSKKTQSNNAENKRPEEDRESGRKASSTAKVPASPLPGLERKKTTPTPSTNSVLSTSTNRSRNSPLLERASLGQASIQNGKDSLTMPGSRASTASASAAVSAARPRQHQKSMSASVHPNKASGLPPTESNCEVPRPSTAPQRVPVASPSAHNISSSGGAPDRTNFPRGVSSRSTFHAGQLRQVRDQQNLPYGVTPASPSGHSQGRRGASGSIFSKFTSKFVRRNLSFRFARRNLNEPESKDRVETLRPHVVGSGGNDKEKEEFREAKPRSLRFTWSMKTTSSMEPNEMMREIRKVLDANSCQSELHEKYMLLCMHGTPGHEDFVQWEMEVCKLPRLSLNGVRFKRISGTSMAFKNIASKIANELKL
Chain of Serine/threonine-protein kinase pim-2 (Homo sapiens) (Q9P1W9 whole entry, looked up): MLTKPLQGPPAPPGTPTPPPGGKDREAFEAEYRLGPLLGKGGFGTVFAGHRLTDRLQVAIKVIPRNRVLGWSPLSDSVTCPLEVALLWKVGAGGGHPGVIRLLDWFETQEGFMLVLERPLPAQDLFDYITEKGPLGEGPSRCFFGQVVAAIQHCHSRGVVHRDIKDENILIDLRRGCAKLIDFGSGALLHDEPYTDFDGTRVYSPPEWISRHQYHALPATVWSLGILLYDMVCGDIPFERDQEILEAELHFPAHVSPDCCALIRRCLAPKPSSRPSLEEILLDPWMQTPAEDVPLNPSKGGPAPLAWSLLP

In the case of `CCn1c(-c2nonc2N)nc2c(N3CCCC3)nccc21`, the inhibition in [1] was -0.19%; in test [2], 2.01%; in test [3] it was 3.21%; in test [4], 0.66%; in [5], 6.1%; in test [6], -0.54%. Further, the inhibition in test [7] was 5.25%; in test [8], -1.08%; in test [9], 1.33%; in test [10] it was 2.95%; in test [11] it was 3.46%; in test [12], -0.88%. For the same compound, the inhibition was -1.38% in [13]; 3.74% in test [14]; -1.02% in test [15]; -3.65% in [16]; -3.95% in test [17]; 0.8% in [18]. Moreover, the results for the inhibition in test [19] and in [20] were 1.03% and -0.33%, respectively.

On to `CC1=C(C(=O)Nc2ccc3[nH]ncc3c2)C(c2ccc(Cl)c(Cl)c2)CC(=O)N1` (stereo not given), for which the inhibition in test [1] was 9.26%; in [2], -0.78%; in test [3] it was 3.04%; in [4] it was -0.28%; in [5], 5.33%; in test [6], 2.25%. Also, the inhibition is 5.99% in [7]; 0.25% in [8]; 1.48% in test [9]; -0.78% in test [10]; 3.36% in test [11]; -0.49% in test [12]. Besides, the inhibition is -1.74% in [13]; 1.04% in [14]; 2.45% in test [15]; 2.86% in [16]; -0.26% in test [17]; -0.12% in test [18]. Also, the values for the inhibition in test [19] and in [20] were 0.22% and 0.05%, respectively.

As to `COc1cc2ncn(-c3cc(OCc4ccccc4Cl)c(C(N)=O)s3)c2cc1OC`, the inhibition in test [1] was 9.99%; in test [2], 1.66%; in test [3], 9.04%; in test [4] it was 2.05%; in test [5], 8.87%; in test [6], 0.61%. Besides, the inhibition in [7] is 7.42%; in test [8], 1.58%; in [9], 7.9%; in test [10] it was 0.69%; in test [11], 6.01%; in test [12] it was -0.4%. Besides, the inhibition in test [13] was -0.88%; in test [14] it was 3.72%; in test [15], 5.84%; in test [16] it was -0.8%; in test [17] it was 1.21%; in test [18] it was 0.77%. The figures for the inhibition in test [19] and in test [20] were 2.71% and 1.11%, respectively.

As to `CC1=C(C(=O)Nc2ccc3[nH]ncc3c2)C(c2ccc(F)cc2)NC(=O)N1` (stereo not given), the inhibition amounted to 8.67% in test [1]; 0.77% in test [2]; 4.62% in test [3]; 2.13% in [4]; 6.05% in test [5]; 2.34% in [6]. Further, the inhibition is 46.2% in [7]; 3.85% in test [8]; 65.3% in [9]; -0.93% in test [10]; 3.63% in test [11]; -0.71% in test [12]. Also, the inhibition is -0.21% in test [13]; 4.98% in [14]; 4.43% in [15]; 0.63% in test [16]; 2.08% in test [17]; 0.13% in test [18]. The inhibition in test [19] is -0.04%; in test [20] it was -0.16%.

Regarding `Fc1cccc(COc2ccc(Nc3ncnc4sc(-c5cccs5)cc34)cc2Cl)c1`, the inhibition in test [1] worked out at 3.4%; in test [2] it was 0.59%; in test [3], 1.48%; in test [4] it was 2.25%; in test [5] it was 3.16%; in test [6], 2.11%. Also, the inhibition stood at 5.61% in test [7]; 1.36% in test [8]; 5.08% in test [9]; 1.15% in test [10]; 4.63% in test [11]; 0.96% in test [12]. Also, the inhibition in test [13] is -0.11%; in test [14], 2.66%; in test [15], 6.77%; in test [16], -1.25%; in [17], -2.01%; in [18] it was 0.38%. For the same compound, the inhibition in test [19] worked out at 1.29%; in [20], 0.52%.

As for `O=C1NC(=O)C(c2ccc(Cl)cc2)=C1Nc1ccc(Cl)c(C(=O)O)c1`, the inhibition in test [1] was 1.91%; in [2], -0.05%; in test [3], 1.71%; in test [4], -3.46%; in [5], 1.25%; in test [6] it was -0.24%. The inhibition is -0.57% in [7]; -0.57% in test [8]; 0.11% in test [9]; -0.46% in test [10]; 2.17% in test [11]; -0.66% in test [12]. The inhibition in test [13] is -1.05%; in test [14] it was -1.07%; in test [15], 1.44%; in test [16] it was -3.95%; in [17] it was -5.8%; in [18], -0.65%. Besides, the values for the inhibition in test [19] and in test [20] were -0.5% and 1.05%, respectively.
